Data as given in the supplement of paper PMC8728848.
The full list was thinned out, with the strongest signals kept by preference.

Experiments:
Assay in all cases: glycan array binding signal (z-score within array); higher = stronger binding
Settings in all cases: glycan notation: IUPAC condensed, linker removed
[1] = target: Fuc(a1-2)Gal(b1-3)GlcNAc(b1-3)GalNAc
Summary of the method: (§1)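 Glycan array data came from 3228 arrays in the Consortium for Functional Glycomics database, and only arrays with an available protein sequence were kept. Glycan names were put into IUPAC-condensed notation, and columns mapping to the same glycan were averaged. The binding signal is a within-array Z-score, averaged across arrays of one protein sequence run at different concentrations or buffers and across linkers. A negative Z-score can be read as non-binding.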

[2] = target: Fuc(a1-2)Gal(b1-4)[Fuc(a1-3)]GlcNAc(b1-2)[Fuc(a1-2)Gal(b1-4)[Fuc(a1-3)]GlcNAc(b1-4)]Man(a1-3)[Fuc(a1-2)Gal(b1-4)[Fuc(a1-3)]GlcNAc(b1-2)Man(a1-6)]Man(b1-4)GlcNAc(b1-4)GlcNAc
Summary of the method: as §1

[3] = target: Fuc(a1-2)Gal6S(b1-3)GlcNAc6S
Summary of the method: as §1

[4] = target: Fuc(a1-2)[Gal(a1-3)]Gal(b1-4)GlcNAc
Summary of the method: as §1

[5] = target: Fuc(a1-3)[Gal(b1-4)]GlcNAc(b1-2)Man(a1-3)[Fuc(a1-3)[Gal(b1-4)]GlcNAc(b1-2)Man(a1-6)]Man(b1-4)GlcNAc(b1-4)GlcNAc
Summary of the method: as §1

[6] = target: Fuc(a1-3)[Gal(b1-4)]GlcNAc(b1-4)Gal(b1-4)[Fuc(a1-3)]GlcNAc
Summary of the method: as §1

[7] = target: Fuc(a1-3)[GalNAc3S(b1-4)]GlcNAc
Summary of the method: as §1

Fuc(a1-4)GlcNAc = target: Fuc(a1-4)GlcNAc
Summary of the method: as §1

[8] = target: Gal(a1-3)Gal(b1-3)GlcNAc(b1-6)GalNAc
Summary of the method: as §1

[9] = target: Gal(a1-4)Gal(b1-4)GlcNAc(b1-2)Man(a1-3)[Gal(a1-4)Gal(b1-4)GlcNAc(b1-2)Man(a1-6)]Man(b1-4)GlcNAc(b1-4)GlcNAc
Summary of the method: as §1

[10] = target: Gal(b1-3)Gal(b1-4)GlcNAc(b1-2)Man(a1-3)[Gal(b1-3)Gal(b1-4)GlcNAc(b1-2)Man(a1-6)]Man(b1-4)GlcNAc(b1-4)GlcNAc
Summary of the method: as §1

[11] = target: Gal(b1-3)GalNAc(b1-4)[Neu5Ac(a2-3)]Gal(b1-4)Glc
Summary of the method: as §1

[12] = target: Gal(b1-3)GlcNAc(b1-2)Man(a1-3)[GlcNAc(b1-4)][Gal(b1-3)GlcNAc(b1-2)Man(a1-6)]Man(b1-4)GlcNAc(b1-4)GlcNAc
Summary of the method: as §1

[13] = target: Gal(b1-3)[Fuc(a1-4)]GlcNAc
Summary of the method: as §1

[14] = target: Gal(b1-3)[Fuc(a1-4)]GlcNAc(b1-3)Gal(b1-4)GlcNAc
Summary of the method: as §1

[15] = target: Gal(b1-3)[Fuc(a1-4)]GlcNAc(b1-3)Gal(b1-4)[Fuc(a1-3)]GlcNAc
Summary of the method: as §1

[16] = target: Gal(b1-3)[Neu5Ac(a2-6)]GlcNAc(b1-6)Gal(b1-4)Glc
Summary of the method: as §1

[17] = target: Gal(b1-4)GlcNAc(b1-2)Man(a1-3)[Gal(b1-4)GlcNAc(b1-2)][GlcNAc(b1-4)]Man(b1-4)GlcNAc(b1-4)GlcNAc
Summary of the method: as §1

[18] = target: Gal(b1-4)GlcNAc(b1-2)[Gal(b1-4)GlcNAc(b1-4)]Man(a1-3)[Gal(b1-4)GlcNAc(b1-2)Man(a1-6)]Man(b1-4)GlcNAc(b1-4)GlcNAc
Summary of the method: as §1

[19] = target: Gal(b1-4)GlcNAc(b1-2)[Gal(b1-4)GlcNAc(b1-6)]Man(a1-6)[GlcNAc(b1-4)][Gal(b1-4)GlcNAc(b1-2)Man(a1-3)]Man(b1-4)GlcNAc(b1-4)GlcNAc
Summary of the method: as §1

[20] = target: Gal(b1-4)GlcNAc(b1-6)Gal(b1-4)GlcNAc
Summary of the method: as §1

[21] = target: Gal(b1-4)GlcNAc(b1-6)[Gal(b1-3)]GalNAc
Summary of the method: as §1

Gal(b1-4)GlcNAc6P = target: Gal(b1-4)GlcNAc6P
Summary of the method: as §1

Gal6S(b1-4)Glc6S = target: Gal6S(b1-4)Glc6S
Summary of the method: as §1

GlcA(b1-3)Gal = target: GlcA(b1-3)Gal
Summary of the method: as §1

[22] = target: GlcNAc(b1-2)Man(a1-3)[GlcNAc(b1-4)][GlcNAc(b1-2)Man(a1-6)]Man(b1-4)GlcNAc(b1-4)GlcNAc
Summary of the method: as §1

[23] = target: GlcNAc(b1-2)[GlcNAc(b1-6)]Man(a1-6)[GlcNAc(b1-2)Man(a1-3)][GlcNAc(b1-4)]Man(b1-4)GlcNAc(b1-4)GlcNAc
Summary of the method: as §1

[24] = target: GlcNAc(b1-3)[GlcNAc(b1-4)][GlcNAc(b1-6)]GlcNAc
Summary of the method: as §1

GlcNAc3Prop(b1-4)GlcNAc = target: GlcNAc3Prop(b1-4)GlcNAc
Summary of the method: as §1

Man(a1-2)Man(a1-3)Man = target: Man(a1-2)Man(a1-3)Man
Summary of the method: as §1

[25] = target: Man(a1-2)Man(a1-3)[Man(a1-2)Man(a1-6)]Man
Summary of the method: as §1

[26] = target: Man(a1-2)Man(a1-3)[Man(a1-6)]Man(a1-6)[Man(a1-2)Man(a1-3)]Man(b1-4)GlcNAc(b1-4)GlcNAc
Summary of the method: as §1

[27] = target: Neu5Ac(a2-3)Gal(b1-4)GlcNAc(b1-2)Man
Summary of the method: as §1

[28] = target: Neu5Ac(a2-3)Gal(b1-4)GlcNAc(b1-3)[Neu5Ac(a2-3)Gal(b1-4)GlcNAc(b1-6)]GalNAc
Summary of the method: as §1

[29] = target: Neu5Ac(a2-6)Gal(b1-4)GlcNAc(b1-2)Man(a1-3)Man(b1-4)GlcNAc(b1-4)GlcNAc
Summary of the method: as §1

[30] = target: Neu5Ac(a2-6)Gal(b1-4)GlcNAc(b1-2)Man(a1-3)[GlcNAc(b1-2)Man(a1-6)]Man(b1-4)GlcNAc(b1-4)GlcNAc
Summary of the method: as §1

[31] = target: Neu5Ac(a2-6)Gal(b1-4)GlcNAc(b1-2)Man(a1-3)[Man(a1-6)]Man(b1-4)GlcNAc(b1-4)GlcNAc
Summary of the method: as §1

[32] = target: Neu5Ac(a2-6)Gal(b1-4)GlcNAc(b1-2)Man(a1-3)[Neu5Ac(a2-6)Gal(b1-4)GlcNAc(b1-2)Man(a1-6)]Man(b1-4)GlcNAc(b1-4)GlcNAc
Summary of the method: as §1

[33] = target: Neu5Ac(a2-6)Gal(b1-4)GlcNAc(b1-2)Man(a1-3)[Neu5Ac(a2-6)Gal(b1-4)GlcNAc(b1-2)Man(a1-6)]Man(b1-4)GlcNAc(b1-4)[Fuc(a1-6)]GlcNAc
Summary of the method: as §1

[34] = target: Neu5Ac(a2-6)Gal(b1-4)GlcNAc(b1-2)Man(a1-6)[Gal(b1-4)GlcNAc(b1-2)Man(a1-3)]Man(b1-4)GlcNAc(b1-4)GlcNAc
Summary of the method: as §1

[35] = target: Neu5Ac(a2-6)Gal(b1-4)GlcNAc(b1-3)[Neu5Ac(a2-6)Gal(b1-4)GlcNAc(b1-6)]GalNAc
Summary of the method: as §1

[36] = target: Neu5Gc(a2-6)Gal(b1-4)GlcNAc
Summary of the method: as §1

B1: Calsepa (Calystegia sepium), P93114 (protein)
chain: MAVPMDTISGPWGNNGGNFWSFRPVNKINQIVISYGGGGNNPIALTFSSTKADGSKDTITVGGGGPDSITGTEMVNIGTDEYLTGISGTFGIYLDNNVLRSITFTTNLKAHGPYGQKVGTPFSSANVVGNEIVGFLGRSGYYVDAIGTYNRHK
glycan array binding signal (z-score) [1]: -0.268 | glycan array binding signal (z-score) [2]: -0.257 | glycan array binding signal (z-score) [3]: -0.26 | glycan array binding signal (z-score) [4]: -0.249 | glycan array binding signal (z-score) [5]: -0.082 | glycan array binding signal (z-score) [6]: -0.253 | glycan array binding signal (z-score) [7]: -0.265 | glycan array binding signal (z-score) (Fuc(a1-4)GlcNAc): -0.244 | glycan array binding signal (z-score) [8]: -0.269 | glycan array binding signal (z-score) [9]: 3.47 | glycan array binding signal (z-score) [10]: 3.79 | glycan array binding signal (z-score) [11]: -0.253 | glycan array binding signal (z-score) [12]: 4.21 | glycan array binding signal (z-score) [13]: -0.25 | glycan array binding signal (z-score) [14]: -0.252 | glycan array binding signal (z-score) [15]: -0.253 | glycan array binding signal (z-score) [16]: -0.248 | glycan array binding signal (z-score) [17]: 5.25 | glycan array binding signal (z-score) [18]: -0.045 | glycan array binding signal (z-score) [19]: 3.71 | glycan array binding signal (z-score) [20]: -0.251 | glycan array binding signal (z-score) [21]: -0.249 | glycan array binding signal (z-score) (Gal(b1-4)GlcNAc6P): -0.27 | glycan array binding signal (z-score) (Gal6S(b1-4)Glc6S): -0.237 | glycan array binding signal (z-score) (GlcA(b1-3)Gal): -0.244 | glycan array binding signal (z-score) [22]: 5 | glycan array binding signal (z-score) [23]: 5.82 | glycan array binding signal (z-score) [24]: -0.241 | glycan array binding signal (z-score) (GlcNAc3Prop(b1-4)GlcNAc): -0.246 | glycan array binding signal (z-score) (Man(a1-2)Man(a1-3)Man): -0.248 | glycan array binding signal (z-score) [25]: -0.251 | glycan array binding signal (z-score) [26]: -0.239 | glycan array binding signal (z-score) [27]: -0.255 | glycan array binding signal (z-score) [28]: -0.273 | glycan array binding signal (z-score) [29]: 6.79 | glycan array binding signal (z-score) [30]: 3.81 | glycan array binding signal (z-score) [31]: 3.86 | glycan array binding signal (z-score) [32]: 4.29 | glycan array binding signal (z-score) [33]: 0.514 | glycan array binding signal (z-score) [34]: 4.01 | glycan array binding signal (z-score) [35]: -0.274 | glycan array binding signal (z-score) [36]: -0.247
